The values below come from PubChem BioAssay (NCI).

This is part of a sample that, as a whole, favours compounds with a hit. Of some 83,000 tested, about 20% had one in any assay.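 Each cell line was grown in a 96-well plate and treated with one concentration of compound for 48 hours. Values below 10 were considered active.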 Unmarked numbers belong to inactive results. The source made the active and inactive calls.

One test deals with HCT-15 colon. In words: NCI-60 one-dose screen, 48 h (100 = growth as untreated, 0 = no growth, -100 = all killed). Conditions: 10 µM unless noted.
As to `Nc1c(C(=O)c2ccc(F)cc2)sc2nc3c(cc12)CCCC3`, the growth is 58.4%.
Still for that read-out and setting: as for `COc1cccc(/C=C2\SC(N3CCN(c4ccccn4)CC3)=NC2=O)c1`, the figure is 105%; as for `CCCC(C(=O)OCC)C(C)OC(=O)OCC` (stereo not drawn), 99.9%; as for `O=C(/C=C/CN1CCOCC1)Nc1cc2c(Nc3cccc(Cl)c3F)ncnc2cc1OCCOC(F)F`, 69.2%.
As for `COc1ccc(-c2nc3sccn3c2-c2ccnc(NCCCNS(=O)(=O)c3ccc4ccccc4c3)n2)cc1`, the growth is 44.9%.
Same read-out and setting: as for `CC(CCc1ccccc1)NC(=O)c1n[nH]c(=O)c2ccccc12` (stereo not drawn), the figure is 101%.
Still for that read-out and setting: as for `Cc1cc(NC(=O)COC(=O)c2sc3cc(F)ccc3c2Cl)no1`, the figure is 106%; as for `COc1ccc(C(=O)c2cc(OC)c(OC)c(OC)c2)cc1/C=C/C(=O)c1ccc2c(c1)OCO2`, -22.6% (active).
Same read-out and setting: as for `COc1ccc(/C=C/c2cc(N3CCOCC3)c3cc(F)c(F)cc3n2)cc1OC`, the figure is 30%; as for `CCn1cc(C(=O)O)c(=O)c2cc(F)c(N3CCN(S(=O)(=O)c4c(C)cc(C)cc4C)CC3)cc21`, 71.5%.
`O=C(Nc1cc(C(F)(F)F)cc(C(F)(F)F)c1)Nc1ccc(OCc2nnc(-c3ccc(Cl)cc3)o2)c(F)c1`: the growth was 13.6%.
In the case of `O=C(c1ccncc1)N1N=C(c2ccc(Cl)cc2)CC1c1c[nH]c2ccccc12` (stereo not drawn), the growth is 93.6%.
Same read-out and setting: in the case of `CC(Br)C(OC(=O)c1ccccc1Cl)c1cc2c(cc1Br)OCO2` (stereo not drawn) it was 86.9%; in that of `CCC(c1ccc(OC)cc1)C(CC)c1ccc(O)c(CN2CCCC2)c1` (stereo not drawn), 1.62% (active).
Same read-out and setting: in the case of `CC(C)(C)OC(=O)N[C@@H](Cc1ccccc1)C(=O)N(Cc1ccccc1)C1(C(=O)NCc2ccccc2)CCN(Cc2ccccc2)CC1` it was 36.1%.
In the case of `Cn1c(-c2nonc2NC(=O)c2ccc(F)cc2)nc2ccccc21`, the growth was 103%.
The same measure, in the same setting: in the case of `c1ccn2nnnc2c1` it was 99.8%.
Still for that read-out and setting: in the case of `c1cncc(CNc2ccccc2-c2nnc(Nc3ccc4c(c3)OCCO4)o2)c1` it was 19%.
The same measure, in the same setting: as for `COc1cc2nc(SCc3cc(OC)c(OC)c(OC)c3)n(Cc3ccccc3)c(=O)c2cc1OC`, the figure is 20.1%.
As for `COc1ccc(C(=O)N2CCN(C(=O)c3cc(OC)c(OC)c(OC)c3)CC2)cc1OCCCCOc1cc2c(cc1OC)C(=O)N1CCC[C@H]1C=N2`, the growth is 118%.
Regarding `O=S(=O)(NCCNc1cc(-c2cn(-c3ccccc3)nc2-c2ccccc2)ccn1)c1cccc2ccccc12`, the growth was 43.4%.
Still for that read-out and setting: in the case of `O=S(=O)(NCCNc1nccc(-c2c(-c3ccccc3)nc3sccn23)n1)c1ccc(O)cc1` it was 47.9%; in that of `Cc1ccc2c(c1)C(C)Cc1c(N(C)C)ncnc1N2C` (stereo not drawn), 20.6%; in that of `CCN(CC)c1cc(/C=C/c2ccc(OC)c(OC)c2)nc2cc(F)c(F)cc12`, 80.1%.
In the case of `COc1ccc(-c2nc3sccn3c2-c2ccnc(NCCCNS(=O)(=O)c3ccc(C)cc3)n2)cc1`, the growth was 16.8%.
Same read-out and setting: as for `C=C1C(=O)O[C@H]2[C@H]1CC/C(Cn1cc(-c3ccc(N)cc3)nn1)=C\CC[C@@]1(C)O[C@@H]21`, the figure is -46.9% (active); as for `CC(C)N(Cc1ccc(CN(C(=O)CCl)C(C)C)cc1)C(=O)CCl`, 0.15% (active).
On the same count and under the same terms, in the case of `COc1ccc(NC(=S)/N=c2\oc3c(OC)cccc3cc2-c2cc3ccccc3[nH]2)cc1` it was 84.1%; in that of `Cc1cnc(NC(=O)C(Cc2ccccc2)NC(=O)c2ccccc2)s1` (stereo not drawn), 79.9%.
The same measure, in the same setting: in the case of `CC(C)C[C@H](NC(=O)Cn1ccc(NCc2ccccc2)cc1=O)B(O)O` it was 23.5%.
Regarding `CN1CCN(CCCOc2ccc3nc(Nc4ccc(C(F)(F)F)c(Cl)c4)ccc3c2)CC1`, the growth is -36.9% (active).
Same read-out and setting: in the case of `O=C(CCCn1c2c(sc3ccccc32)c(=O)n2nnc(-c3ccccc3)c12)NCCc1cnc[nH]1` it was -62.8% (active); in that of `CC1Cc2c(N(C)C)ncnc2N(C)c2ccc(Cl)cc21` (stereo not drawn), 18.8%.
On the same count and under the same terms, in the case of `O=C(Nc1ccc(F)cc1)c1cc([N+](=O)[O-])ccc1O` it was 68.1%; in that of `CC(=O)Nc1ccc2c(c1)/C(=C\C=C/c1ccc([N+](C)(C)C)cc1)c1ccccc1-2`, 89.1%; in that of `COc1ccc(-c2nc3sccn3c2-c2ccnc(NCCNS(=O)(=O)c3ccc(C(F)(F)F)cc3)n2)cc1`, 9.19% (active).
Still for that read-out and setting: in the case of `O=C1C2=C(C(=O)c3c(O)ccc(O)c31)N(c1cccnc1)Cc1ccccc1O2` it was -32.8% (active).
As to `CC(=O)Nc1ccc(S(=O)(=O)NC(CCC(=O)Nc2ccc(Cl)cc2)C(=O)O)cc1` (stereo not drawn), the growth was 98.9%.
The same measure, in the same setting: in the case of `COc1ccc(-c2cn[nH]c2-c2cc(OC)c3c(c2)OCCO3)cc1` it was 20.7%.

The test system of another test is HT29 colon. Described as above. Conditions: 10 µM unless noted.
For `Nc1c(C(=O)c2ccc(F)cc2)sc2nc3c(cc12)CCCC3`, the growth is 66%.
Still for that read-out and setting: in the case of `COc1cccc(/C=C2\SC(N3CCN(c4ccccn4)CC3)=NC2=O)c1` it was 84.7%.
On the same count and under the same terms, in the case of `CCCC(C(=O)OCC)C(C)OC(=O)OCC` (stereo not drawn) it was 104%.
The same measure, in the same setting: as for `O=C(/C=C/CN1CCOCC1)Nc1cc2c(Nc3cccc(Cl)c3F)ncnc2cc1OCCOC(F)F`, the figure is 66.3%; as for `COc1ccc(-c2nc3sccn3c2-c2ccnc(NCCCNS(=O)(=O)c3ccc4ccccc4c3)n2)cc1`, 44.1%.
Consider `CC(CCc1ccccc1)NC(=O)c1n[nH]c(=O)c2ccccc12` (stereo not drawn), for which the growth was 105%.
On the same count and under the same terms, in the case of `Cc1cc(NC(=O)COC(=O)c2sc3cc(F)ccc3c2Cl)no1` it was 114%; in that of `COc1ccc(C(=O)c2cc(OC)c(OC)c(OC)c2)cc1/C=C/C(=O)c1ccc2c(c1)OCO2`, -27.2% (active).
On the same count and under the same terms, as for `COc1ccc(/C=C/c2cc(N3CCOCC3)c3cc(F)c(F)cc3n2)cc1OC`, the figure is 38.9%; as for `CCn1cc(C(=O)O)c(=O)c2cc(F)c(N3CCN(S(=O)(=O)c4c(C)cc(C)cc4C)CC3)cc21`, 94.8%.
On the same count and under the same terms, in the case of `O=C(Nc1cc(C(F)(F)F)cc(C(F)(F)F)c1)Nc1ccc(OCc2nnc(-c3ccc(Cl)cc3)o2)c(F)c1` it was 10.8%; in that of `O=C(c1ccncc1)N1N=C(c2ccc(Cl)cc2)CC1c1c[nH]c2ccccc12` (stereo not drawn), 101%.
On to `CC(Br)C(OC(=O)c1ccccc1Cl)c1cc2c(cc1Br)OCO2` (stereo not drawn), for which the growth is 85.5%.
On the same count and under the same terms, in the case of `CCC(c1ccc(OC)cc1)C(CC)c1ccc(O)c(CN2CCCC2)c1` (stereo not drawn) it was 4.26% (active); in that of `CC(C)(C)OC(=O)N[C@@H](Cc1ccccc1)C(=O)N(Cc1ccccc1)C1(C(=O)NCc2ccccc2)CCN(Cc2ccccc2)CC1`, 23.9%.
`Cn1c(-c2nonc2NC(=O)c2ccc(F)cc2)nc2ccccc21`: the growth is 101%.
Same read-out and setting: as for `c1ccn2nnnc2c1`, the figure is 98.9%.
Same read-out and setting: as for `c1cncc(CNc2ccccc2-c2nnc(Nc3ccc4c(c3)OCCO4)o2)c1`, the figure is 2.31% (active); as for `COc1cc2nc(SCc3cc(OC)c(OC)c(OC)c3)n(Cc3ccccc3)c(=O)c2cc1OC`, 10.6%.
Same read-out and setting: as for `COc1ccc(C(=O)N2CCN(C(=O)c3cc(OC)c(OC)c(OC)c3)CC2)cc1OCCCCOc1cc2c(cc1OC)C(=O)N1CCC[C@H]1C=N2`, the figure is 45.8%; as for `O=S(=O)(NCCNc1cc(-c2cn(-c3ccccc3)nc2-c2ccccc2)ccn1)c1cccc2ccccc12`, 23.6%; as for `O=S(=O)(NCCNc1nccc(-c2c(-c3ccccc3)nc3sccn23)n1)c1ccc(O)cc1`, 21.4%.
In the case of `Cc1ccc2c(c1)C(C)Cc1c(N(C)C)ncnc1N2C` (stereo not drawn), the growth was 4.7% (active).
Turning to `CCN(CC)c1cc(/C=C/c2ccc(OC)c(OC)c2)nc2cc(F)c(F)cc12`, the growth was 103%.
On the same count and under the same terms, as for `COc1ccc(-c2nc3sccn3c2-c2ccnc(NCCCNS(=O)(=O)c3ccc(C)cc3)n2)cc1`, the figure is 18.4%; as for `C=C1C(=O)O[C@H]2[C@H]1CC/C(Cn1cc(-c3ccc(N)cc3)nn1)=C\CC[C@@]1(C)O[C@@H]21`, -59.4% (active); as for `CC(C)N(Cc1ccc(CN(C(=O)CCl)C(C)C)cc1)C(=O)CCl`, -49.7% (active).
The same measure, in the same setting: in the case of `COc1ccc(NC(=S)/N=c2\oc3c(OC)cccc3cc2-c2cc3ccccc3[nH]2)cc1` it was 82.8%; in that of `Cc1cnc(NC(=O)C(Cc2ccccc2)NC(=O)c2ccccc2)s1` (stereo not drawn), 55%.
On the same count and under the same terms, as for `CC(C)C[C@H](NC(=O)Cn1ccc(NCc2ccccc2)cc1=O)B(O)O`, the figure is -15.2% (active).
On to `CN1CCN(CCCOc2ccc3nc(Nc4ccc(C(F)(F)F)c(Cl)c4)ccc3c2)CC1`, for which the growth was -67.2% (active).
Same read-out and setting: as for `O=C(CCCn1c2c(sc3ccccc32)c(=O)n2nnc(-c3ccccc3)c12)NCCc1cnc[nH]1`, the figure is -100% (active); as for `CC1Cc2c(N(C)C)ncnc2N(C)c2ccc(Cl)cc21` (stereo not drawn), 10.8%.
Turning to `O=C(Nc1ccc(F)cc1)c1cc([N+](=O)[O-])ccc1O`, the growth is 61.7%.
The same measure, in the same setting: in the case of `CC(=O)Nc1ccc2c(c1)/C(=C\C=C/c1ccc([N+](C)(C)C)cc1)c1ccccc1-2` it was 59.2%; in that of `COc1ccc(-c2nc3sccn3c2-c2ccnc(NCCNS(=O)(=O)c3ccc(C(F)(F)F)cc3)n2)cc1`, 14.5%; in that of `O=C1C2=C(C(=O)c3c(O)ccc(O)c31)N(c1cccnc1)Cc1ccccc1O2`, -60.4% (active).
On to `CC(=O)Nc1ccc(S(=O)(=O)NC(CCC(=O)Nc2ccc(Cl)cc2)C(=O)O)cc1` (stereo not drawn), for which the growth is 106%.
On the same count and under the same terms, as for `COc1ccc(-c2cn[nH]c2-c2cc(OC)c3c(c2)OCCO3)cc1`, the figure is 1.7% (active).
